From the OligoGym collection

These sequences were tested against C13orf33 (assay: pooled miR-30 sensor sort-seq; sequence = guide strand). Settings: shRNA.
Also: reference of the scale not given here.

| Sequence | sensor-assay potency score (higher = more potent) |
| --- | --- |
| TCTATCTGTCTTCTTATCTTGG | -0.385 |
| TTAATAAAGAACAACATTGGTT | -0.331 |
| TAATCGTCTCCTTCTTTTCTGG | -0.326 |
| TACCTCTTGATGTAGCTGCTGA | 0.0733 |
| TATCTGTCTTCTTATCTTGGGG | -0.395 |
| TAACTTTCTCCAATCACTGAGG | -0.682 |
| TTACACTGAACTTTCGGTCAGA | 0.151 |

These sequences were tested against C14orf105 in the same assay as above. Settings: shRNA.

| Sequence | sensor-assay potency score (higher = more potent) |
| --- | --- |
| TTGCTTATTAATTCTTGCCTCT | -0.134 |
| TTAATAATACTTGTTTCTCTGT | -0.864 |
| TTTGCTTTGTGCATTGTCCTGG | 0.729 |
| TTTGCTTATTAATTCTTGCCTC | 0.114 |
| TTTCTAGTACCTGCTTTGCTTT | -0.906 |
| TTGAATGCAAAGTCCACACGGC | 0.351 |
| TTCCTGAAGTAATTACTCGTGG | -0.0565 |
| TTTTCTTTAACTCCATTTGGGC | -0.637 |
| TTTCTTTTCTAGTACCTGCTTT | -0.0807 |
| TTCCATACCAGTTTTCTTGTAA | 0.252 |
| TTCTTTTCTAGTACCTGCTTTG | -0.834 |
| TTGCTTTGTGCATTGTCCTGGC | 0.239 |

The sequences below were run against C14orf109 in the same assay as above. Settings: shRNA.

| Sequence | sensor-assay potency score (higher = more potent) |
| --- | --- |
| ATAACTGCCAAGCATATAGGGA | -0.701 |
| TTCAAGGAGTGTGTCCATGTGG | -0.159 |
| ATGCTCTGTGCAATGGTCCCGA | -0.872 |
| AAAATAACTGTCCACACCCAAA | -1.6 |
| TTCATCATTCTCCATGCTCTGT | -0.667 |
| AAAAATAACTGTCCACACCCAA | -0.714 |
| TTGCAAATAACTGCCAAGCATA | -1.38 |
| TAACTGCCAAGCATATAGGGAT | -0.363 |
| ATAGGAACAAAAACATCTGTAA | -0.255 |
| AAACATAGTAAAATGCTGCTGC | 0.701 |
| TTAAAGAGTCACTCAGCTCTGA | 0.487 |
| TACAATCCCACTCCAATCCATC | -0.538 |

These sequences were tested against C14orf149 in the same assay as above. Settings: shRNA.

| Sequence | sensor-assay potency score (higher = more potent) |
| --- | --- |
| TTATAAAGCTTGCTGTACCCGT | 0.0873 |
| TATAAGCATCTTTTCCATCTGT | 0.316 |
| TAAACTGAGCTTTCACTGCCTC | -0.0059 |
| TAATTTAGAGAAAACAGTCCTT | 0.523 |
| TTAAAATCACCACATTTCGCTT | -0.838 |
| TAAAATCACCACATTTCGCTTC | 0.352 |
| TCTTCTATTATAAAGCTTGCTG | -0.472 |
| TCTATTATAAAGCTTGCTGTAC | -0.349 |
| TTCTATTATAAAGCTTGCTGTA | -1.15 |
